# Source: PubChem BioAssay (Tox21)
# Inconclusive results are not listed. Where a call stands in place of a potency, no number is given. Active and inactive are the calls of the source. Unless noted, calls come from the whole dose curve; as a rule, active = well fitted curve in the direction sought with a large enough effect in the repeat runs; inconclusive = weak or mixed curves; inactive = no such curve, though single readings can be large; an effect the other way counts as inactive or inconclusive.
# Columns and labels:
# [1] = target: Androgen receptor (Homo sapiens) (UniProt P10275); assay: qHTS assay to identify small molecule antagonists of the androgen receptor (AR) signaling pathway using the MDA cell line in the presence of 0.5 nM R1881 (AID 1259243); note: potency is the fitted concentration of half-maximal effect; nearly all actives have a fitted effect of over 50% in size
# In short: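 Antagonist mode quantitative HTS in MDA-kb2 MMTV-luciferase cells, agonist R1881 at 0.5 nM final, 16 hr exposure at 37C and 0% CO2, luminescent detection.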
# [2] = qHTS assay to identify small molecule HDAC inhibitors (AID 1259364);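 note: wild-type HCT-116 cells with endogenous class I/II HDAC activity; top concentration of the series differs between compounds; nearly all actives have a fitted effect of over 45% in size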
# In short: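 Quantitative high-throughput format: overnight-seeded HCT-116 cells got compounds for 2 hr at 37C; HDAC-Glo I/II reagent added, 30 min RT, luminescence measured.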
# [3] = qHTS assay to identify small molecule agonists of the sonic hedgehog signaling (Shh) pathway - cell viability counter screen (AID 1259366); note: nearly all actives have a fitted effect of over 50% in size; note: potency is the fitted concentration of half-maximal effect
# In short: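 After a 4hr attachment at 37C, NIH/3T3 cells bearing an integrated Gli1-driven luciferase reporter were dosed with compounds. Treatment lasted 24hr, with the final hour including CellTiter-Fluor for a fluorescence viability measurement.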
# [4] = qHTS assay to identify small molecule antagonists of the sonic hedgehog signaling (Shh) pathway - cell viability counter screen (AID 1259367); note: nearly all actives have a fitted effect of over 55% in size; note: potency is the fitted concentration of half-maximal effect
# In short: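 CellTiter-Fluor signal in conditioned medium-stimulated 3T3 Gli1-Luc cells, 23 hr compound exposure, 37C.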
# [5] = qHTS assay to identify small molecule agonists of the sonic hedgehog signaling (Shh) pathway (AID 1259368; calls by dose curve;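 note: NIH/3T3-derived 3T3Gli1-Luc cells carrying a stable Gli1-driven firefly luciferase reporter; series mostly up to about 92 µM; nearly all actives have a fitted effect of over 15% in size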)
# In short: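 Quantitative high-throughput format using a Gli1-driven firefly luciferase reporter line derived from NIH/3T3 cells. After a 24 hr compound treatment at 37 C and 5% CO2, luminescence reported Gli1 response element activity.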
# [6] = qHTS assay to identify small molecule antagonists of the sonic hedgehog signaling (Shh) pathway (AID 1259369; calls by dose curve; note: potency is the fitted concentration of half-maximal effect; nearly all actives have a fitted effect of over 45% in size)
# In short: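 Stable Gli1-Luc reporter NIH/3T3 clone; quantitative HTS in stimulated mode with conditioned medium. Luminescence measured after 24hr compound treatment at 37 C.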
# [7] = qHTS assay to identify small molecule agonists of the estrogen receptor beta (ER-beta) signaling pathway - cell viability counter screen (AID 1259380); note: potency is the fitted concentration of half-maximal effect; nearly all actives have a fitted effect of over 30% in size
# In short: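 Steps: plate ER-beta-UAS-bla HEK293T cells, rest 6 hr; add compounds in DMSO; incubate 16 hr at 37C, 5% CO2; add FRET substrate 2 hr; add CellTiter-Glo, wait 30 min at room temperature; read luminescence.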
# [8] = target: Androgen receptor (Homo sapiens) (UniProt P10275); assay: qHTS assay to identify small molecule agonists of the androgen receptor (AR) signaling pathway in the presence of an antagonist (AID 1259381; calls by dose curve; note: nearly all actives have a fitted effect of over 15% in size)
# In short: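 Reporter-gene luminescence from MDA-kb2 cells exposed 16hr at 37C (0% CO2) to 15-point compound titrations with 3.0uM final nilutamide as AR antagonist.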
# [9] = qHTS assay to identify small molecule agonists or antagonists of the thyroid stimulating hormone receptor (TSHR) signaling pathway - wild type cell line counter screen (AID 1259384; calls by dose curve)
# In short: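 Counter screen in untransfected Hek293: compounds (15-point titration, triplicate) plus phosphodiesterase inhibitor Ro20-1724 added after 18 h plating; 30 min RT. Intracellular cAMP via competitive d2/cryptate immunoassay, 1 h incubation.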
# [10] = target: Thyrotropin receptor (Homo sapiens) (UniProt P16473); assay: qHTS assay to identify small molecule antagonists of the thyroid stimulating hormone receptor (TSHR) signaling pathway (AID 1259385; calls by dose curve; note: nearly all actives have a fitted effect of over 20% in size; note: potency is the fitted concentration of half-maximal effect)
# In short: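 Antagonist mode: compound-treated TSHR-expressing HEK293 cells were stimulated with 1.5 ng/mL TSH (final) in presence of Ro20-1724 for 30 min at RT. HTRF cAMP detection after 1 h; each compound tested at 15 concentrations, triplicate.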
# [11] = qHTS assay to identify small molecule antagonists of the androgen receptor (AR) signaling pathway using the MDA cell line in the presence of 0.5 nM R1881 - cell viability counter screen (AID 1259242); note: nearly all actives have a fitted effect of over 45% in size; note: potency is the fitted concentration of half-maximal effect
# In short: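 qHTS format. MDA-kb2 (MMTV-luc, AR/GR responsive) + cpd + 0.5 nM R1881 final, 16 hr 37C/0% CO2 → CellTiter-Fluor 30 min → fluorescence intensity.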
# [12] = target: Estrogen receptor (Homo sapiens) (UniProt P03372); assay: qHTS assay to identify small molecule antagonists of the estrogen receptor alpha (ER-alpha) signaling pathway using the BG1 cell line in the presence of 0.1 nM 17-beta-estradiol (AID 1259244); note: potency is the fitted concentration of half-maximal effect; nearly all actives have a fitted effect of over 50% in size
# In short: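 Reporter is a stably transfected luciferase under four estrogen responsive elements in VM7Luc4E2 cells expressing native full-length ER-alpha; inhibition of 0.1 nM (final) 17beta-estradiol-driven signal over 22 h is read by luminescence.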
# [13] = qHTS assay to identify small molecule HDAC inhibitors - cell viability counter screen (AID 1259365); note: nearly all actives have a fitted effect of over 50% in size; note: potency is the fitted concentration of half-maximal effect
# In short: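 Following a 2hr exposure of overnight-plated wild-type HCT-116 cells to DMSO-delivered compounds, CellTiter-Glo was added and luminescence recorded after 30min at room temperature.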
# [14] = qHTS assay to identify small molecule agonists of the androgen receptor (AR) signaling pathway in the presence of an antagonist - cell viability counter screen (AID 1259379); note: potency is the fitted concentration of half-maximal effect; nearly all actives have a fitted effect of over 25% in size
# In short: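 Nilutamide-containing (3.0uM final) MDA-kb2 cultures, 3,000 cells/well, were treated with compounds across 15 concentrations. After 16 hr at 37C with no CO2, cell viability was determined by CellTiter-Fluor fluorescence in the luciferase assay wells.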
# [15] = qHTS assay to identify small molecule antagonists of the estrogen receptor beta (ER-beta) signaling pathway - cell viability counter screen (AID 1259382); note: nearly all actives have a fitted effect of over 55% in size; note: potency is the fitted concentration of half-maximal effect
# In short: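 Viability is scored by CellTiter-Glo luminescence (30 min, room temperature) in ER-beta-UAS-bla HEK293T wells already read for reporter fluorescence. Compound exposure lasts 16 hr at 37C alongside 1nM 17-beta-estradiol in charcoal-stripped serum medium.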
# [16] = target: Estrogen receptor (Homo sapiens) (UniProt P03372); assay: qHTS assay to identify small molecule agonists of the estrogen receptor alpha (ER-alpha) signaling pathway in the presence of an antagonist (AID 1259383; calls by dose curve; note: top concentration of the series differs between compounds; nearly all actives have a fitted effect of over 15% in size)
# In short: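 Readout was ERE-driven luciferase luminescence in VM7Luc4E2 cells, which express full-length ER-alpha endogenously. Compounds were tested at 15 concentrations for 22hr alongside 10.0nM ICI-182,780 (final concentration).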
# [17] = target: Estrogen receptor beta (Homo sapiens) (UniProt Q92731); assay: qHTS assay to identify small molecule antagonists of the estrogen receptor beta (ER-beta) signaling pathway (AID 1259378; active = well fitted inhibition curve with a large enough effect in the signal ratio in the repeat runs, not every such curve was filed as active; the % refers to the signal ratio; note: potency is the fitted concentration of half-maximal effect)
# In short: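 Antagonist mode: compounds added to beta-lactamase reporter HEK293T ER-beta-UAS cells stimulated with E2 (1nM final), 16 hr at 37C. LiveBLAzer B/G FRET substrate, 2 hours room temperature, fluorescence read-out.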
# [18] = qHTS assay to identify small molecule phospholipidosis (PLD) inducers (AID 1259344; active = well fitted curve in the direction sought with a large enough effect; an effect the other way counts as inactive or inconclusive)
# In short: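 Accumulated phospholipid, stained red by LipidTOX during 24 h compound treatment of HepG2 cells at 37 C, is quantified from images as pit number and intensity, normalised per cell using Hoechst-stained nuclei.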
# Chain of Estrogen receptor (Homo sapiens) (P03372 whole entry, looked up): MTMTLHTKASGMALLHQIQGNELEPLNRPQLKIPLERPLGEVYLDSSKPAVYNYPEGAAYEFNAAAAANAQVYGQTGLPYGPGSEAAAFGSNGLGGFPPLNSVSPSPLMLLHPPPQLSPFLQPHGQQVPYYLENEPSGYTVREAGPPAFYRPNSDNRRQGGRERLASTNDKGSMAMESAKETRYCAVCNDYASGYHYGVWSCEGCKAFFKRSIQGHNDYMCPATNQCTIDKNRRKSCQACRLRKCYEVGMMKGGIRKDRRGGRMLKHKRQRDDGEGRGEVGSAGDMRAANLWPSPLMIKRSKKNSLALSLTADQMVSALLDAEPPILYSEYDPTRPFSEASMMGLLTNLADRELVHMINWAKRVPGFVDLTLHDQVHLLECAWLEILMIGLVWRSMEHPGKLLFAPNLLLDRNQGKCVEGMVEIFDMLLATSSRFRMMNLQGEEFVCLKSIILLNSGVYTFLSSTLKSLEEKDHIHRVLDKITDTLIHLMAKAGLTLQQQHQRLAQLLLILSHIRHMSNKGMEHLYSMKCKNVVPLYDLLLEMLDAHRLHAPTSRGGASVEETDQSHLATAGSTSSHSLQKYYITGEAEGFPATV
# Chain of Androgen receptor (Homo sapiens) (P10275 whole entry, looked up): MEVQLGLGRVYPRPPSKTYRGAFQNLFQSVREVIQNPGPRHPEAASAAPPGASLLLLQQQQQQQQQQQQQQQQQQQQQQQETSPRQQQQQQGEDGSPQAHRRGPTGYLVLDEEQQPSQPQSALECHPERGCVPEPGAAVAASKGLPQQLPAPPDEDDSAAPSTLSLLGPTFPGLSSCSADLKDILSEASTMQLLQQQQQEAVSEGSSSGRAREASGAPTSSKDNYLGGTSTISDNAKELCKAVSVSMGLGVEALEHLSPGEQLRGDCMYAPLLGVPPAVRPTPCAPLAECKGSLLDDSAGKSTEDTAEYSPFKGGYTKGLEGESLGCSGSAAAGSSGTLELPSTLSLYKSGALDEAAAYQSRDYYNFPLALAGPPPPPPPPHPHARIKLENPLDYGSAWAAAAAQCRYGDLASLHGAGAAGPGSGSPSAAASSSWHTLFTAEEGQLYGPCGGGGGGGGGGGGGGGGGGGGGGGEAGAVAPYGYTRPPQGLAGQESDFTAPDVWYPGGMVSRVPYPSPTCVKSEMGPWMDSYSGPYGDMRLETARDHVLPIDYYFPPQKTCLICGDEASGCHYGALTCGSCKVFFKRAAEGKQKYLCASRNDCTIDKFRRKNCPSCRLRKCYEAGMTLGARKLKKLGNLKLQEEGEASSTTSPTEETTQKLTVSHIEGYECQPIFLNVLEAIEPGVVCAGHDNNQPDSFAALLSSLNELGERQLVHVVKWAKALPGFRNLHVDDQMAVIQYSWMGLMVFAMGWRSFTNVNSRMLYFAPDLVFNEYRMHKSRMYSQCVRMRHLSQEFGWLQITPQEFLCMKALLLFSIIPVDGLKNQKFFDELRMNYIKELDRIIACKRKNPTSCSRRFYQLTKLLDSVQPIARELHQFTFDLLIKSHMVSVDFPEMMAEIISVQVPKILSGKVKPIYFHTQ
# Chain of Thyrotropin receptor (Homo sapiens) (P16473 whole entry, looked up): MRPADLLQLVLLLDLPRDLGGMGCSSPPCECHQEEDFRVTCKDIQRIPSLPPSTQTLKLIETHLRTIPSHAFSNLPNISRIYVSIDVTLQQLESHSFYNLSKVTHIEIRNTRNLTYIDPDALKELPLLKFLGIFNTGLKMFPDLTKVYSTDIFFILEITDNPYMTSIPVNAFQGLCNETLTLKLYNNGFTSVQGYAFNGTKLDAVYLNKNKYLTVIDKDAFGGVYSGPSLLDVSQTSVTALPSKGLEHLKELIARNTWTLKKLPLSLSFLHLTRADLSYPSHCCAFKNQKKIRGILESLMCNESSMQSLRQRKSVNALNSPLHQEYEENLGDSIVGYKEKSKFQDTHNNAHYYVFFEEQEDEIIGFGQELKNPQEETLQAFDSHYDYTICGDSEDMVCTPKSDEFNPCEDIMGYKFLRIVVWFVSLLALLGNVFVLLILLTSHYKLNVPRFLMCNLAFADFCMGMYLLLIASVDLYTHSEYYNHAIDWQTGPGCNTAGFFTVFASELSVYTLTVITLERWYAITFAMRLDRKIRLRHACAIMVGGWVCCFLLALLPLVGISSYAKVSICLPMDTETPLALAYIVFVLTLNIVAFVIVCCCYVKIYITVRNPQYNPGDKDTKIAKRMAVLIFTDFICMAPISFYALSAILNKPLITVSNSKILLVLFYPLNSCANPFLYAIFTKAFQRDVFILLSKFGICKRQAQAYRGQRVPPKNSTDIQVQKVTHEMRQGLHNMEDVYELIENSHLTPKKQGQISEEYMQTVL
# Chain of Estrogen receptor beta (Homo sapiens) (Q92731 whole entry, looked up): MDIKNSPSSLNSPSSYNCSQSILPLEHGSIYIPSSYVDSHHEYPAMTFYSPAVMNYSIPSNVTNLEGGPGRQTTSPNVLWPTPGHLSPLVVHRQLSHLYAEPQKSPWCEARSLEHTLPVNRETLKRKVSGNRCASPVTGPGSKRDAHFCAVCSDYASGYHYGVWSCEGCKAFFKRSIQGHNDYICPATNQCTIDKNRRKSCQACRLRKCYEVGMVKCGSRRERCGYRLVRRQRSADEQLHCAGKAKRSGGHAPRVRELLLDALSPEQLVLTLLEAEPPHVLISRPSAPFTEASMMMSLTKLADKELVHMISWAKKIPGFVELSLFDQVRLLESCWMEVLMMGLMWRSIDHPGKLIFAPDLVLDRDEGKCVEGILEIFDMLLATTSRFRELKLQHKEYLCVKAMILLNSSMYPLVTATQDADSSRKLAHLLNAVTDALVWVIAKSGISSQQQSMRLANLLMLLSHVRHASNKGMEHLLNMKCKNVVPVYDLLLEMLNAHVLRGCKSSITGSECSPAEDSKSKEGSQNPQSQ
Structure (SMILES),Potency [1],Potency [2],Potency [3],Potency [4],Potency [5],Potency [6],Potency [7],Potency [8],outcome [9],Potency [10],Potency [11],Potency [12],Potency [13],Potency [14],Potency [15],Potency [16],Potency [17],Potency [18]
CC/C(=C(\c1ccc(O)cc1)c1ccc(OCCN(C)C)cc1)c1ccccc1,61.3 µM (active),inactive,21.7 µM (active),30.7 µM (active),inactive,9.71 µM (active),24.4 µM (active),inactive,inactive,77.1 µM (active),,,,,,,,
CCCCCCCCCCCCCCCCCC[N+](C)(C)Cc1ccccc1,17.4 µM (active),inactive,24.6 µM (active),,inactive,0.155 µM (active),24.6 µM (active),inactive,inactive,inactive,49 µM (active),55 µM (active),61.7 µM (active),55 µM (active),27.6 µM (active),inactive,,
CCN(CC)CCNC(=O)c1c(C)[nH]c(/C=C2\C(=O)Nc3ccc(F)cc32)c1C,,,5.96 µM (active),13.3 µM (active),inactive,3.35 µM (active),11.9 µM (active),,,,29.8 µM (active),,inactive,29.8 µM (active),11.9 µM (active),,33.5 µM (active),
Nc1nc2ccccc2n1Cc1ccc(F)cc1,7.5 µM (active),inactive,inactive,inactive,inactive,,,inactive,inactive,,,10.6 µM (active),inactive,26.6 µM (active),inactive,inactive,,
CCCCCCCCNC(C)C(O)c1ccc(SC(C)C)cc1 (centres undefined),23.7 µM (active),inactive,16.8 µM (active),,inactive,18.8 µM (active),11.9 µM (active),inactive,inactive,,23.7 µM (active),29.8 µM (active),,23.7 µM (active),13.3 µM (active),inactive,,inactive
O=C(Nc1ccc(Oc2ccc(Cl)cc2)c(Cl)c1)c1cc(I)cc(I)c1O,,inactive,inactive,inactive,inactive,29.8 µM (active),11.9 µM (active),,inactive,inactive,inactive,,inactive,,,,,inactive
N=C1N=C(N)c2cc3ccccc3cc21,,inactive,27.3 µM (active),,inactive,0.969 µM (active),21.7 µM (active),,,,,,inactive,,,,,inactive
